# Screening data: PubChem, several laboratories
# Compounds with a hit are over-represented: about 7% of the library has one in this group of screens.
# NR3A LBD binder = modulates the human NR3A ligand-binding domain | NR3A LBD differential scanning fluorimetry, Tm shift; 0% = protein alone, 100% = glycine-bound protein | Tm shift relative to glycine control, % at 25 µM | AID 1259313 | 340,000 tested, 2.5% active;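 active = melting temperature shift of at least 10% of the positive control shift, at one fixed dose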
# rCAG RNA binder = binds r(CAG) RNA repeats; 370,000 tested, 1.3% active; AID 651821; r(CAG) RNA repeat, TO-PRO-1 dye displacement fluorescence; inhibition, % at 3 µM;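 active = inhibition above the plate cutoff, the mean of all test compounds on that plate plus 3 SD, cut at about 35% in these data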;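 note: 0% = DMSO alone and 100% = 100 µM mitoxantrone as full dye displacement; higher means more dye released from RNA so lower well fluorescence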
# ADAM17 inh = inhibitors of human ADAM17 | AID 720648 | inhibition, % at 6.95 µM | 370,000 tested, 0.83% active | recombinant ADAM17, EDANS/DABCYL FRET peptide cleavage;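 active = inhibition above the mean of compounds lying between control limits plus 3 SD, set per campaign, cut at about 8.5% in these data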;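 note: 0% = DMSO-only wells as the low control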
# AHR act = human AHR activation | P35869 | AHR-responsive luciferase reporter cells, luminescence | activation, % at 5 µM | 320,000 tested, 2.5% active; in the data active = activation above about 47%;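 note: 0% = vehicle wells and 100% = reference agonist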
# ADAM10 inh = ADAM10 inhibition, QFRET primary screen | inhibition, % at 7 µM | 370,000 tested, 0.62% active | recombinant ADAM10, EDANS/DABCYL FRET peptide cleavage, 3 h | O14672;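 active = inhibition above a per-campaign cutoff equal to the mean of compounds falling between control-based bounds plus 3 SD, cut at about 20% in these data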;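 note: 0% = DMSO wells while the 100% control is not disclosed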
# proKLK7 act = activators of human kallikrein-7 zymogen; P49862; purified proKLK7, EDANS-DABCYL substrate fluorescence; 100% is mature enzyme control, 0% vehicle; activation, % at 7 µM; 370,000 tested, 0.9% active; AID 652039;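 active = activation above the mean of all tested compounds plus 3 SD, computed per campaign excluding outliers beyond control limits, cut at about 13% in these data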
# Target sequence (P49862 whole entry, looked up): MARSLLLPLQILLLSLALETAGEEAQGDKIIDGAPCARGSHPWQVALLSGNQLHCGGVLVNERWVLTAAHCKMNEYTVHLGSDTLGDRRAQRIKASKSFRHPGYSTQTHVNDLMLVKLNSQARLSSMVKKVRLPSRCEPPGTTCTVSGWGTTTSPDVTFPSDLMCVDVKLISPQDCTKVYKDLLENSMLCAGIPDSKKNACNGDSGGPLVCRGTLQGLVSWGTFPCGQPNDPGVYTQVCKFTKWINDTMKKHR
# KLK7 act conf = confirmation of human kallikrein-7 zymogen activators; AID 686949; activation, % at 7 µM; shares compounds with proKLK7 act; 3,200 tested, 68% active; purified proKLK7, EDANS-DABCYL substrate fluorescence; scaled: vehicle 0, mature enzyme 100;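 active = activation, as change over the incubation, above the mean of all tested compounds plus 3 SD, cut at about 13% in these data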
# EDANS-DABCYL int = counter-screen for kallikrein-7 activators: EDANS-DABCYL optical interference | shares compounds with proKLK7 act | EDANS-DABCYL substrate fluorescence interference, no enzyme, 4 h; solvent 0%, active enzyme control 100% | activation, % at 7 µM | 3,200 tested, 80% active | AID 686952;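 active = activation above the all-compound mean plus 3 SD, ignoring values outside control-based bounds, cut at about 4.8% in these data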;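 note: value is the 4 h activation minus the activation read at time zero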
# Active calls of the source: *; i = inactive; · = no result shown.
SMILES,NR3A LBD binder,rCAG RNA binder,ADAM17 inh,AHR act,ADAM10 inh,proKLK7 act,KLK7 act conf,EDANS-DABCYL int
C=CCN1[C@H](CC(C)C)COc2cccc(N3CCSCC3)c2S1(=O)=O,·,-1,1,·,5,0,·,·
Cc1cccc(-c2cccc3c4c([nH]c23)[C@@H]2C[C@H](N(C)C(=O)C3CCCCC3)[C@H]([C@H](C)O)CN2CC4)c1,·,3,-7,·,-30,1,·,·
c1cc2c3c(cccc3c1)NC1(CCCCCC1)N2,-5,14,-2,16,-5,-1,·,·
CC(=O)OC[C@H]1O[C@@H](Oc2cc3ccc(=O)oc3cc2OC(C)=O)[C@H](OC(C)=O)[C@@H](OC(C)=O)[C@@H]1OC(C)=O,-3,2,i,·,i,80*,79*,78*
O=C(Nc1ccc2c(c1)OCO2)c1cc(-c2cccc(O)c2)on1,3,14,-3,8,-4,1,·,·
CSc1nc(N)nc(SCC(=O)C(C)(C)C)c1C#N,-34,6,6,21,5,1,·,·
CC1=C(C#N)C(c2ccc(O)cc2)C2=C(CCCC2=O)N1 (stereo not given),0,-2,-75,-2,-200,3,·,·
Cc1ccc(S(=O)(=O)c2c(N)n(NC(=O)c3ccco3)c3nc4ccccc4nc23)cc1,-11,20,-367,1,i,46*,4,6.0*
O=C(OC12CCCN(C1)/C(=C/c1ccc(Cl)cc1)C2)c1ccno1 (stereo not given),·,3,1,·,2,0,·,·
CN(C)CCNC(=O)c1ccc2c(c1)N(Cc1ccc(F)cc1)CCS2,0,5,-412,2,i,62*,-25,-22
CC(=O)N1CCOc2ccc(S(=O)(=O)NCC3CCC(C(=O)Nc4ncccc4C)CC3)cc21 (stereo not given),1,-5,-1,-1,-5,0,·,·
CN(C(=O)c1ccncc1)c1nnc(-c2cnccn2)s1,-2,2,-4,1,-15,33*,77*,82*
COc1ccccc1/C=C/C(=O)NCC(=O)N/N=C/c1ccc(C)o1,-1,12,-15,17,-32,1,·,·
O=C(Oc1cc2oc(=O)c3c(c2cc1Cl)CCCC3)c1cccs1,0,9,i,16,i,62*,260*,223*
CCN1CCCCC(NC(C)=O)C1=O (stereo not given),·,3,-10,·,-23,0,·,·
CCC(C)[C@H](NC(=O)[C@H](CC(C)C)NC(=O)OC(C)(C)C)C(=O)N[C@@H](Cc1ccccc1)C(=O)OC (stereo not given in full),·,3,-6,·,-15,0,·,·
COc1cc2c(cc1OC)CN(CCC(=O)c1ccc(Br)cc1)CC2,1,-7,-22,2,-56,14*,7,7.8*
CC(C)C[C@H]1COc2cccc(F)c2S(=O)(=O)N1,·,1,1,·,-5,0,·,·
N=c1c(C(=O)NCC2CCCO2)cc2c(=O)n3ccccc3nc2n1Cc1ccccc1Cl (stereo not given),0,0,-463,6,i,-6,·,·
O=C(N[C@@H]1CC[C@H]2SC[C@H](C(=O)O)N2C1=O)OCC1c2ccccc2-c2ccccc21,·,26,-12,·,-21,-1,·,·
Cc1ccccc1C=Nc1ccccc1C(N)=O,-3,2,-319,-1,i,18*,28*,29*
N#Cc1cnn2c(-c3ccccc3)ccnc12,0,0,-214,-5,-465,45*,59*,66*
Cc1cc(C)n2c(Br)c(CN3CCCC(C)C3)nc2n1 (stereo not given),5,-2,-73,4,-314,15*,14*,16*
O=C1NC(=O)C2(CCCc3ccc(N(CCO)CCO)cc32)N1 (stereo not given),·,0,-3,·,-5,1,·,·
COc1ccc(C2CC(=O)Oc3cc(C)cc(C)c32)cc1 (stereo not given),2,-1,0,·,-7,0,·,·
SMILES,NR3A LBD binder,rCAG RNA binder,ADAM17 inh,AHR act,ADAM10 inh,proKLK7 act,KLK7 act conf,EDANS-DABCYL int
CN(Cc1ccccc1)C(=O)NC1CCCCC1,-1,1,1,0,2,0,·,·
COc1ccc(C2CC(=O)N3CN(Cc4ccco4)CSC3=C2C#N)cc1 (stereo not given),-4,28,-3,-1,-5,0,·,·
C[C@@H]1[C@@H](c2ccccc2)OC(O)([C@H](Cc2ccccc2)NC(=O)OC(C)(C)C)CN1C (stereo not given in full),·,·,0,·,2,·,·,·
Cc1ccc(-c2nc3ccccc3n2C)o1,3,0,-14,11,-95,-1,·,·
O=C(Nc1ccc(C2=CN(Cc3ccccc3)CCC2=O)cc1)OCc1ccccc1,1,-10,-5,-1,3,20*,0,1
Cc1ccc(OCC(=O)Nc2ccc(O)c(C(=O)O)c2)cc1C,1,12,-33,4,-113,2,·,·
CN(C)/C=C1\C=C2C(=O)c3ccccc3N2C1=O,-437,i,-14,0,-32,14*,72*,66*
O=C(O)c1ccc(Cl)c(NC(=S)NC(=O)c2cccc(COc3ccccc3)c2)c1,-8,10,-4,3,-2,0,·,·
Cc1nc(N2CCN(c3ccccc3)CC2)nc2c1C(=O)CC(c1ccccc1)C2 (stereo not given),0,0,-7,2,-5,0,·,·
CCOCCCn1c(=N)c(C(N)=S)cc2c(=O)n3cccc(C)c3nc21,-4,10,-246,13,i,29*,2,3
C#CCOc1ccc(C2C3=C(CC(C)(C)CC3=O)N(CC(=O)O)C3=C2C(=O)CC(C)(C)C3)cc1,2,6,i,-2,i,30*,68*,80*
CCOC(=O)c1cc(C)[nH]c1C,2,-4,1,-1,3,0,·,·
c1cc(-c2nnc3n2N=C(c2ccc4c(c2)OCO4)CS3)ccn1,·,0,-2,·,-13,0,·,·
Cc1ccc(-c2cn3cccnc3n2)cc1NC(=O)c1cccs1,-4,2,i,30,i,33*,35*,39*
Cc1ccc(-c2cc(C(=O)NN=Cc3c(O)ccc4ccccc34)[nH]n2)cc1C,·,-74,0,·,-3,-69,·,·
CCNC(=S)NNC(=O)c1cccn(Cc2ccc(Cl)cc2Cl)c1=O,0,0,-58,-2,-433,32*,31*,47*
